Drawing on PubChem BioAssay (EPA / NIEHS), this text covers AC50 and outcome for 25 molecules.

Several values for one entry are separate records, joined by “and”; a condition that tells them apart may be missing. Equal values may be shown once. Results filed as inconclusive are left out. Some structures have more than one record in an assay (separate samples or runs), and their calls can disagree. Activity calls are given as the source filed them. The calls were made as follows: active = hit-call score of the fitted dose curve at least 0.9, where 1 is the maximum; inconclusive = response in the unintended direction; inactive = score below 0.9.

Usually AC50 stands for the midpoint of the concentration-response curve, whichever way the signal moves.

In experiment [1] the target is human Norepinephrine Transporter (NET), SLC6A2 (gene 6530) (UniProt P23975). Nature of the experiment: NVS_TR_hNET: NovaScreen (NVS) Transporter Assay for human Norepinephrine Transporter (NET) (AID 2283377).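 Also: cell-free membrane protein extracted from CHO cells expressing human NET; displacement of radioligand from human NET seen as loss of scintillation signal.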 In short, it runs like this:
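CHO cell extracts expressing the transporter; tritiated or iodinated tracer displaced competitively; filtration plus scintillation readout at 1 h. Single-point duplicates at 25 uM, concentration series for follow-up; activity = signal drop relative to DMSO.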

Experiment [2] deals with Estrogen receptor beta (Homo sapiens) (UniProt Q92731). Description: OT_ER_ERbERb_1440: Odyssey Thera (OT) 24-hour HEK293T Protein-Complementation Assay for Estrogen Receptor-beta/-beta Homodimer (AID 2283380).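 Also: scored as signal increase over DMSO baseline for both agonists and antagonists.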 The essentials: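 HEK293T cells stably expressing ER beta LBD (aa 310-547) homodimer fragment-complementation reporter, dosed 24 h. Cells formaldehyde-fixed, Draq5-stained; gain in nuclear (agonist) or nuclear plus cytoplasmic (antagonist) fluorescence versus DMSO read by laser scanning cytometry.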

The target of experiment [3] is human Thyroid Receptor Alpha (TRa), THRA (gene 7067) (UniProt P10827). Description: NVS_NR_hTRa_Antagonist: NovaScreen (NVS) Nuclear Receptor Binding Assay for human Thyroid Receptor Alpha Antagonism (TRa) (AID 2283362). In short, it runs like this: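 Extracted protein, cell-free; 1 h incubation after dosing; AlphaLISA chemiluminescence binding readout. DMSO = baseline/neg ctrl; signal loss = activity. Primary: duplicate, 25 uM; secondary: conc. series on actives.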

Experiment [4] concerns the target Agonist Androgen Response Element (ARE), AR (gene 367) (UniProt P10275). Description: OT_AR_ARELUC_AG_1440: Odyssey Thera (OT) 24-hour CHO-K1 Luciferase Assay for Agonist Androgen Response Element (ARE) (AID 2283379). In short, it runs like this:
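Gain-of-signal reporter endpoint: cells (CHO-K1, hamster) are treated 24 h, luciferin/ATP reagent added, and luminescence compared with DMSO baseline.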

Experiment [5] has as its target Retinoic acid receptor alpha (Homo sapiens) (UniProt P10276). Description: NVS_NR_hRARa_Agonist: NovaScreen (NVS) Nuclear Receptor Binding Assay for human Retinoic Acid Alpha Receptor Agonism (RAR) (AID 2283361). In short, it runs like this: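 TR-FRET signal, 2 h post-dosing; cell-free extracted protein; DMSO = baseline, positive fitting direction; 25 uM single-point duplicate, then concentration series for actives.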

Experiment [6] has as its target Glucocorticoid receptor (Homo sapiens) (UniProt P04150). Description: NVS_NR_hGR: NovaScreen (NVS) Nuclear Receptor Binding Assay for human Glucocorticoid Receptor (GR) (AID 2283363). In short, it runs like this:
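Filter scintillation readout of tritiated/iodinated radioligand displaced by test chemical; cell-free extracted protein; 16 h. DMSO = negative control/baseline. Duplicate single-point 25 uM screen, then concentration-response on actives.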

Experiment [7] concerns the target guinea pig Sigma Receptor, Non-selective Binding, SIGMAR1 (gene 100135589) (UniProt Q60492). Description: NVS_OR_gSIGMA_NonSelective: NovaScreen (NVS) Nuclear Receptor Binding Assay for guinea pig Sigma Receptor, Non-selective Binding (AID 2283367). The essentials: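 Membranes from guinea pig brain incubated with radioligand and test chemical for 1 h, then filtered and scintillation-counted. Duplicate primary testing at 25 uM, with concentration-series follow-up for actives.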

In experiment [8] the target is Norway rat Vesicular Monoamine Transporter (VMAT2), neurotransmitter transporter, Slc18a2 (gene 25549) (UniProt Q01827). Nature of the experiment: NVS_TR_rVMAT2: NovaScreen (NVS) Transporter Assay for Norway rat Vesicular Monoamine Transporter (VMAT2), neurotransmitter transporter (AID 2283376).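 Also: actives lower the bound radioligand signal below the DMSO level.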 In short, it runs like this:
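Filter-based scintillation counting of radioligand bound to rat forebrain-derived VMAT2 protein, cell-free, 1 h post-dose. Signal loss relative to DMSO control scored; single-concentration duplicate screen (25 uM) followed by concentration-response testing of actives.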

Experiment [9] deals with Peroxisome proliferator-activated receptor gamma (Homo sapiens) (UniProt P37231). Nature of the experiment: NVS_NR_hPPARg: NovaScreen (NVS) Nuclear Receptor Binding Assay for human Peroxisome Proliferator-activated Receptor gamma (PPARg) (AID 2283370). In short, it runs like this: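 Chemicals were tested first in duplicate at 25 uM, then in concentration series if active. Binding to cell-free PPARg protein was measured by fluorescence polarization after 2 h, with loss of signal scored against DMSO.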

Experiment [10] deals with guinea pig Dopamine Transporter (DAT), gene 100714898. Nature of the experiment: NVS_TR_gDAT: NovaScreen (NVS) Transporter Assay for guinea pig Dopamine Transporter (DAT) (AID 2283369).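 Also: active compounds lower bound radioligand signal relative to DMSO.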 In short, it runs like this: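 Scintillation counts of filter-retained radioligand report binding to guinea pig striatal membranes after 2 h. Activity scored as signal loss relative to DMSO, first at 25 uM in duplicate, then in concentration series to 50 uM.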

A further experiment concerns the target PGR (gene 5241) (UniProt P06401). Description: NVS_NR_hPR: NovaScreen (NVS) Nuclear Receptor Binding Assay for human Progestron Receptor (PR) (AID 2283360).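 Also: active means loss of bound radioligand signal versus DMSO baseline.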 In short, it runs like this:
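Cell-free radioligand binding using receptor protein extracted from T47D cells, read by scintillation counting 18 hours after dosing. Loss of signal relative to DMSO baseline indicates displacement; primary screen single concentration 25 uM in duplicate, actives followed in concentration series.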

In experiment [11] the test system is rat Norepinephrine Transporter (NET), gene 83511. Nature of the experiment: NVS_TR_rNET: NovaScreen (NVS) Transporter Assay for rat Norepinephrine Transporter (NET) (AID 2283373). In short, it runs like this: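 Competitive radioligand displacement at the rat NET using forebrain membrane preparations, 1 h incubation, filter-based scintillation readout. Primary testing in duplicate at a single 25 uM concentration; confirmed actives retested across concentrations.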

Experiment [12] has as its target rat Androgen Receptor (AR), Ar (gene 24208) (UniProt P15207). Nature of the experiment: NVS_NR_rAR: NovaScreen (NVS) Nuclear Receptor Binding Assay for rat Androgen Receptor (AR) (AID 2283366). In short, it runs like this:
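Actives from a duplicate single-concentration (25 uM) primary run went on to concentration series. Displacement of radioligand was counted by filtration and scintillation, 18 h post-dose, using prostate extracts from testosterone-pretreated rats, with DMSO as baseline.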

Experiment [13] has as its target human Serotonin Transporter (SERT), SLC6A4 (gene 6532) (UniProt P31645). Nature of the experiment: NVS_TR_hSERT: NovaScreen (NVS) Transporter Assay for human Serotonin Transporter (SERT) (AID 2283372). In short, it runs like this: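 Human platelet membrane preparation; displacement of radioligand from serotonin transporter measured after 1 h by filtration and scintillation counting. Single 25 uM duplicate screen, then concentration series for actives, with DMSO as negative baseline.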

Experiment [14] deals with rat Serotonin Transporter (SERT), Slc6a4 (gene 25553) (UniProt P31652). Nature of the experiment: NVS_TR_rSERT: NovaScreen (NVS) Transporter Assay for rat Serotonin Transporter (SERT) (AID 2283375). In short, it runs like this: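 Filtration-based radiodetection quantified loss of specific radioligand binding in rat forebrain membranes after 1 hour of chemical exposure, relative to DMSO. Chemicals were first tested in duplicate at 25 uM.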

Chain of Agonist Androgen Response Element (ARE), AR (gene 367) (P10275 whole entry, looked up): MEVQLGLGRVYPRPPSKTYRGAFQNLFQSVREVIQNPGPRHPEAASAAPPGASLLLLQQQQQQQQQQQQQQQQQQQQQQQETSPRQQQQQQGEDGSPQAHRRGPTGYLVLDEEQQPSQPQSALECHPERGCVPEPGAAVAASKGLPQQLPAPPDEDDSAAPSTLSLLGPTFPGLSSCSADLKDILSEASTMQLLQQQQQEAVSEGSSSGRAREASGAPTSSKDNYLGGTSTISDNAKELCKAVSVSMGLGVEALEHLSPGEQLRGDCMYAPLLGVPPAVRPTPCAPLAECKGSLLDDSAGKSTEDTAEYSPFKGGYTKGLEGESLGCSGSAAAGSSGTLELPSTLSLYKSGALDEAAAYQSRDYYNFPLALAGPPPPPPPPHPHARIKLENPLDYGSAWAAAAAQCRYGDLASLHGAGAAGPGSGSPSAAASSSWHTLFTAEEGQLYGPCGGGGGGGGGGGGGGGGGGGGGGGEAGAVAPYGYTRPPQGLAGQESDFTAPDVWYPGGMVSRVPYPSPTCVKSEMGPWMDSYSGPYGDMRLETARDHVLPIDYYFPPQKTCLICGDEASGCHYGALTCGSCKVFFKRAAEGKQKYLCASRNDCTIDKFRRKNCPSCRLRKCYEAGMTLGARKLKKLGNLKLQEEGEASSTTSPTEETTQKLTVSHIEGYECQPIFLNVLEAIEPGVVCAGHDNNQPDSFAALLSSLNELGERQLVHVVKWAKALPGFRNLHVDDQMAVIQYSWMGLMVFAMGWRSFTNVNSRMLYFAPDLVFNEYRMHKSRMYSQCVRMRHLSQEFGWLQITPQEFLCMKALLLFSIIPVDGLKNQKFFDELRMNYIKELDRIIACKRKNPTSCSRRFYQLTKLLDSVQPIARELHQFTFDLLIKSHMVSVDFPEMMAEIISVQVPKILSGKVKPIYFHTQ
Chain of Estrogen receptor beta (Homo sapiens) (Q92731 whole entry, looked up, the tested form may be a part): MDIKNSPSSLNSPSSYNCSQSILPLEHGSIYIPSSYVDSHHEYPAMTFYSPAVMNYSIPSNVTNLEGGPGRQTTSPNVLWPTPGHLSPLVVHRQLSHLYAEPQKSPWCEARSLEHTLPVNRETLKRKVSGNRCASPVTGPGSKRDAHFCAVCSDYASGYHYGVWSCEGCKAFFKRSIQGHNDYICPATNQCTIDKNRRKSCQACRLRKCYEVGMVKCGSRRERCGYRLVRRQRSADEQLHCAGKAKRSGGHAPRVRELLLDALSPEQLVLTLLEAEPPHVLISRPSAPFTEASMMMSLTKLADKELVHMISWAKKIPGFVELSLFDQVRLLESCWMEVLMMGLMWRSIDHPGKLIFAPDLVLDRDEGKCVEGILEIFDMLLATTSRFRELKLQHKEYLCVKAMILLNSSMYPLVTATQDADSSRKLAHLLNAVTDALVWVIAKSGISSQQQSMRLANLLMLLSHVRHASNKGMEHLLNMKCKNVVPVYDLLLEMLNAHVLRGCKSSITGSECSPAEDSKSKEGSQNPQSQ
Chain of human Norepinephrine Transporter (NET), SLC6A2 (gene 6530) (P23975 whole entry, looked up): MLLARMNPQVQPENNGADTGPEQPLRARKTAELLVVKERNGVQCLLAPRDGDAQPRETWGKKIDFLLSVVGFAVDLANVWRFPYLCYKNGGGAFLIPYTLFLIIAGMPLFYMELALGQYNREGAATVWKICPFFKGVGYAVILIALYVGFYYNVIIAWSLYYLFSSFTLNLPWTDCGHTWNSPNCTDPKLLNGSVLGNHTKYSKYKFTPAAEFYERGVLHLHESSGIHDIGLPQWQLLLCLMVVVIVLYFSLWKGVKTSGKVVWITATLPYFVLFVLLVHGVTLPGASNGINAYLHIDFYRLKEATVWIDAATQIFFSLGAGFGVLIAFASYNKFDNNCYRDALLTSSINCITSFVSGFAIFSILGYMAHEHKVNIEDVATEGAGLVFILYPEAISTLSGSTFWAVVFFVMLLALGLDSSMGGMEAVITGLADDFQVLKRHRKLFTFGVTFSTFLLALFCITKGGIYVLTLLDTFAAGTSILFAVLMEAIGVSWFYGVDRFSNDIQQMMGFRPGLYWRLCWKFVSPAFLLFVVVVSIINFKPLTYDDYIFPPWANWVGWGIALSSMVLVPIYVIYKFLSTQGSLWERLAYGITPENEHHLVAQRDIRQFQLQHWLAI
Chain of Peroxisome proliferator-activated receptor gamma (Homo sapiens) (P37231 whole entry, looked up): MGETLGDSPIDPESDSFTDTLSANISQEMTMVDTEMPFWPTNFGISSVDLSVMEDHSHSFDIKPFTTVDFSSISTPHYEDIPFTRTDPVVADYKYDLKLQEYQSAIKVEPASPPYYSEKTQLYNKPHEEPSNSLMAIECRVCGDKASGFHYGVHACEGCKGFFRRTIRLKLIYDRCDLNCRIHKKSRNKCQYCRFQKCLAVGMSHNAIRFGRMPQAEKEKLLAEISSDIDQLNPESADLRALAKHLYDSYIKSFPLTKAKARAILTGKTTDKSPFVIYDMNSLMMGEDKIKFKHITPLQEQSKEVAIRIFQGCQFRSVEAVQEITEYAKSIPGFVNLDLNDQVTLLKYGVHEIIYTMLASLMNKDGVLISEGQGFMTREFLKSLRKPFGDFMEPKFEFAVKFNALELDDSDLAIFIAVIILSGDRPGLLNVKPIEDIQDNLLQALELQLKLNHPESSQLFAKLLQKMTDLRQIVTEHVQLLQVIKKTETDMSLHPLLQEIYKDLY
Chain of Glucocorticoid receptor (Homo sapiens) (P04150 whole entry, looked up): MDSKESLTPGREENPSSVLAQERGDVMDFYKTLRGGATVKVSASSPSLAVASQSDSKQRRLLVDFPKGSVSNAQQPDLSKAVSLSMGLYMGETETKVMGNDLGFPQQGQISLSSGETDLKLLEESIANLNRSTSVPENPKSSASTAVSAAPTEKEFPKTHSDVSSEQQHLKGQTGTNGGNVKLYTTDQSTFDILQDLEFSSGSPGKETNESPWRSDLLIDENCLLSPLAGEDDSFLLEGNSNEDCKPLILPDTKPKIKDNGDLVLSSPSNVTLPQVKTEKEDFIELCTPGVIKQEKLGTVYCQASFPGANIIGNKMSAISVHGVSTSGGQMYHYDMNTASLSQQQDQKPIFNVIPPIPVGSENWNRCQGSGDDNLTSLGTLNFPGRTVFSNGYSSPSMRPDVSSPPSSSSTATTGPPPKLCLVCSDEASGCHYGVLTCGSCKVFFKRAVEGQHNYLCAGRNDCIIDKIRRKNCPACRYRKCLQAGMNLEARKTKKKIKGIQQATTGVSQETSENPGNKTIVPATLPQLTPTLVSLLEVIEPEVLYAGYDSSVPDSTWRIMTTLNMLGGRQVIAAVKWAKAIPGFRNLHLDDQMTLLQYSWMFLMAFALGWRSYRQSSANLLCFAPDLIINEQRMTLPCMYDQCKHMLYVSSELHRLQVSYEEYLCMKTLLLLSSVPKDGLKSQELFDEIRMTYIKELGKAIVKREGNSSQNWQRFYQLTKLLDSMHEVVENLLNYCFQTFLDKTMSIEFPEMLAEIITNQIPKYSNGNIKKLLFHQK
Chain of guinea pig Sigma Receptor, Non-selective Binding, SIGMAR1 (gene 100135589) (Q60492 whole entry, looked up): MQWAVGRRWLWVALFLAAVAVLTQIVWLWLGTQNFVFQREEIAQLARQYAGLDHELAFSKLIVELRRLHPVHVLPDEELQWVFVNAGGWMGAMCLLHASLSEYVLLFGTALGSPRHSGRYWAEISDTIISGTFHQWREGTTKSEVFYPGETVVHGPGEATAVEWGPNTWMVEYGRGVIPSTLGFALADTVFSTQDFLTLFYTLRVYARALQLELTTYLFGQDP
Chain of Retinoic acid receptor alpha (Homo sapiens) (P10276 whole entry, looked up): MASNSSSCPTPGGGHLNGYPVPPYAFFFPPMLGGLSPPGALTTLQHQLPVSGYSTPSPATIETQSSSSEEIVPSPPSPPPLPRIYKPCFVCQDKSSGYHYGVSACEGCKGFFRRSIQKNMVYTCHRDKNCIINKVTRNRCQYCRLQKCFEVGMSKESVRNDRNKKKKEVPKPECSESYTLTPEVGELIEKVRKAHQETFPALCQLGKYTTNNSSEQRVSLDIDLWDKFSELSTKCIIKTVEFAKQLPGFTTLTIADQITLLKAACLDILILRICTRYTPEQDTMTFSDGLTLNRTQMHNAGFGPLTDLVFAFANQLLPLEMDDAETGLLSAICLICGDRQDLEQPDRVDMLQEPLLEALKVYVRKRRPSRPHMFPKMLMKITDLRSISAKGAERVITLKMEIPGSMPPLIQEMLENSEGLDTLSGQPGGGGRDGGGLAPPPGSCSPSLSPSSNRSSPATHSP
Chain of human Thyroid Receptor Alpha (TRa), THRA (gene 7067) (P10827 whole entry, looked up): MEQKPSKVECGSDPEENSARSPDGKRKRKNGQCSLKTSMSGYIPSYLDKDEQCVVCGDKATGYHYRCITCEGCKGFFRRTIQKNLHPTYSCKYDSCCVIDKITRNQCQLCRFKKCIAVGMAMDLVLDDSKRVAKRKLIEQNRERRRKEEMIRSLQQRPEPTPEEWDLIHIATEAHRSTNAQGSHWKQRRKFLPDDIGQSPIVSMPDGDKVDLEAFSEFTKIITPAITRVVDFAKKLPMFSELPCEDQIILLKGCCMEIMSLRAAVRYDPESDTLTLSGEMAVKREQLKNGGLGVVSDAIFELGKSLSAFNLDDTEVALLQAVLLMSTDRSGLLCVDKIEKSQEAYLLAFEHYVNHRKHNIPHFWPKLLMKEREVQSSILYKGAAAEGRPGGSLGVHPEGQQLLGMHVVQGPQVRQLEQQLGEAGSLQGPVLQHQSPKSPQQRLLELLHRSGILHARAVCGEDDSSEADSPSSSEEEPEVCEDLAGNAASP

For the molecule `N#CN`, in experiment [1], the AC50 is 13 µM (active). The call in [2] was inactive. On to `CCc1ccc(C(=O)NN(C(=O)c2cc(C)cc(C)c2)C(C)(C)C)cc1`, for which the outcome in experiment [2] was inactive. For `COc1cc(OC)nc(NC(=O)NS(=O)(=O)c2cc(NC=O)ccc2C(=O)N(C)C)n1`, the molecule was called inactive in experiment [3]. Take `Cc1[nH]c(=O)n(C(C)(C)C)c(=O)c1Cl`: the molecule was classed as inactive in [4].

On to `CCC(C)(C)C(=O)OC1=C(c2ccc(Cl)cc2Cl)C(=O)OC12CCCCC2`, for which the molecule was called inactive in [5], in experiment [4] and in experiment [2].

Take `O=C(O)COc1ccc(Cl)cc1Cl`: the call in [6] and in experiment [7] was inactive. On to `O=C(Nc1ccccc1)Nc1cnns1`, for which the AC50 in experiment [8] is 5.31 µM (active). Besides, the molecule was classed as inactive in [2]. With `C#CCN1C(=O)COc2cc(F)c(N3C(=O)C4=C(CCCC4)C3=O)cc21`, the outcome in experiment [4] and in [2] was inactive.

On to `CCC(C)(NC(=O)c1cc(Cl)c(C)c(Cl)c1)C(=O)CCl` (configuration not stated), for which the molecule was called inactive in [2].

For `CCOC1Oc2ccc(OS(C)(=O)=O)cc2C1(C)C` (configuration not stated), the outcome in experiment [4] and in [2] was inactive. Regarding `CNC(=O)Oc1cccc(N=CN(C)C)c1`, in experiment [2], the outcome was inactive. The same measure, in the same setting: with `Clc1ccccc1-c1nnc(-c2ccccc2Cl)nn1` the entry was “inactive”; with `CN1CSC(=S)N(C)C1`, “inactive”.

As for `OCCOc1ccccc1`, in experiment [2], the call was inactive.

In the case of `COC(=O)c1ccccc1CS(=O)(=O)NC(=O)Nc1nc(OC)cc(OC)n1`, the call in [9] was inactive.

Regarding `CC(C)OC(=O)Nc1cccc(Cl)c1`, the call in experiment [10] and in [2] was inactive. Further, the concentration at half-maximal activity (AC50) in experiment [1] was 6.63 µM (active).

Turning to `C[C@H]1[C@H](c2ccc(Cl)cc2)SC(=O)N1C(=O)NC1CCCCC1`, the result (with PGR (gene 5241); in experiment [4]; in [2]) was inactive. As to `CNC(=O)/C=C(\C)OP(=O)(OC)OC`, in experiment [2], the result was inactive. The same measure, in the same setting: in the case of `CNC(=O)Oc1ccccc1OC(C)C` it was “inactive”; in that of `O=C(NC(=O)c1c(F)cccc1F)Nc1ccc(OC(F)(F)C(F)OC(F)(F)F)c(Cl)c1` (configuration not stated), “inactive”.

Take `Oc1cc(Cl)ccc1Oc1ccc(Cl)cc1Cl`: the call in [6], in experiment [9] and in experiment [2] was inactive. The AC50 in [10] was 25.5 µM (active) and 25 µM (active); in experiment [9], 11.6 µM (active) and 16.2 µM (active) and 6.67 µM (active); in [11], 13.7 µM (active) [middle of 4 runs]; in experiment [1], 585 nM (active) [middle of 4 runs]. Turning to `CCC(C)Nc1c([N+](=O)[O-])cc(C(C)(C)C)cc1[N+](=O)[O-]` (configuration not stated), in experiment [9], the call was inactive. Moreover, in experiment [2], the AC50 is 38.5 µM (active). As for `CCOCN(C(=O)CCl)c1c(C)cccc1CC`, in experiment [2], the molecule was classed as inactive. Consider `CCCN(CCC)c1c([N+](=O)[O-])cc(C(F)(F)F)cc1[N+](=O)[O-]`, for which the call in experiment [12], in experiment [10] and in [4] was inactive. On to `CC(C)N(C(=O)COc1nnc(C(F)(F)F)s1)c1ccc(F)cc1`, for which the values for the AC50 in [13] and in [14] were 7.81 µM (active) and 8.58 µM (active), respectively. In experiment [2], the result was inactive.
